The results in this text go back to article PMC7862700, “An all-to-all approach to the identification of sequence-specific readers for epigenetic DNA modifications on cytosine”.

What all share (assay): DAPPL (digital affinity profiling via proximity ligation, sequencing); 10 mM Tris-HCl pH 7.5, 50 mM NaCl, 1 mM DTT, 4% glycerol, room temperature, 30 min; GST-TFs on glutathione beads, 16-mer random dsDNA library, 0.1% formaldehyde crosslink after washing; high values mean tight binding
The target in assay [1] is T1, FEV (Homo sapiens, UniProt Q99581 1-238).
T1 sequence: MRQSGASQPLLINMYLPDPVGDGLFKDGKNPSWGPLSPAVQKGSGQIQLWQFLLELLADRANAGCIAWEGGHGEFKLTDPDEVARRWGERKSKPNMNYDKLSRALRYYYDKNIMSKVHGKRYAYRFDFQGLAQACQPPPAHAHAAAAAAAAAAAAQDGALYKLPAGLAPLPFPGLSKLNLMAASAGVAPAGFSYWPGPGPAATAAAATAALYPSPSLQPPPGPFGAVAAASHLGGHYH
To be noted: protein: recombinant; tags: N-terminal GST; dsDNA, one strand shown. In a few lines:
(§1)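 Yeast served to express human transcription factors as GST fusions, which were then captured on glutathione beads and labelled with DNA barcodes. Pooled with a tag-only sample, they were incubated with 200 nmole of a 16-mer random double-stranded DNA library for 30 min at room temperature in Tris/NaCl/DTT/glycerol buffer, washed, crosslinked with 0.1% formaldehyde, ligated by proximity, amplified by PCR and sequenced. Dividing each hexamer's read frequency for a factor by its frequency for the tag-only sample gives the binding signal.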

Assay [2] addresses ETV5 (Homo sapiens, UniProt P41161 1-510). To be noted: protein: recombinant; tags: N-terminal GST; dsDNA, one strand shown. The procedure, abridged: as §1
Assay [3] has as its target HSF1 (Homo sapiens, UniProt Q00613 1-529). To be noted: protein: recombinant; tags: N-terminal GST; chain copies: 3; dsDNA, one strand shown. In a few lines:
as §1

For assay [4], the target named is T2, SPIC (Homo sapiens, UniProt Q8N5J4 1-248).
T2 sequence: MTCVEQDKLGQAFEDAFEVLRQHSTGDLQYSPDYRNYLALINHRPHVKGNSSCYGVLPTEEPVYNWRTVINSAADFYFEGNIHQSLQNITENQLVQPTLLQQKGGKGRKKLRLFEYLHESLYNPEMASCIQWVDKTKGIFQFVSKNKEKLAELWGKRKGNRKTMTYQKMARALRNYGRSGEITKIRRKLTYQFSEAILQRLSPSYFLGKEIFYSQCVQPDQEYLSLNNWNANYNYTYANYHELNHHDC
To be noted: protein: recombinant; tags: N-terminal GST; dsDNA, one strand shown. The procedure, abridged: as §1

Assay [5] concerns the target ELF4 (Homo sapiens, UniProt Q99607 1-663). To be noted: protein: recombinant; tags: N-terminal GST; dsDNA, one strand shown. The procedure, abridged:
as §1

Assay [6] deals with T3, ELK4 (Homo sapiens, UniProt P28324-2 1-405).
T3 sequence: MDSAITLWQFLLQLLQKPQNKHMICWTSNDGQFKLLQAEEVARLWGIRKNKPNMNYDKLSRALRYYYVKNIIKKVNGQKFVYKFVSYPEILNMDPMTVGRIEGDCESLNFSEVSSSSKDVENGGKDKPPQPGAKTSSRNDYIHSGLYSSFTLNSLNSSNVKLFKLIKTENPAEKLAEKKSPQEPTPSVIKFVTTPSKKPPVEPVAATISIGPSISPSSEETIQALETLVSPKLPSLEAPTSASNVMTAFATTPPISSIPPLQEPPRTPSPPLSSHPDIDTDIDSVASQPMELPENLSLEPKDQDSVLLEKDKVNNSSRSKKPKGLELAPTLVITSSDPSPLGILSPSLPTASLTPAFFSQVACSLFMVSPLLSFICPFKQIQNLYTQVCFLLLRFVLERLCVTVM
As to conditions: protein: recombinant; tags: N-terminal GST; dsDNA, one strand shown. The procedure, abridged:
as §1

Assay [7] concerns the target T4, ETV2 (Homo sapiens, UniProt O00321 1-342).
T4 sequence: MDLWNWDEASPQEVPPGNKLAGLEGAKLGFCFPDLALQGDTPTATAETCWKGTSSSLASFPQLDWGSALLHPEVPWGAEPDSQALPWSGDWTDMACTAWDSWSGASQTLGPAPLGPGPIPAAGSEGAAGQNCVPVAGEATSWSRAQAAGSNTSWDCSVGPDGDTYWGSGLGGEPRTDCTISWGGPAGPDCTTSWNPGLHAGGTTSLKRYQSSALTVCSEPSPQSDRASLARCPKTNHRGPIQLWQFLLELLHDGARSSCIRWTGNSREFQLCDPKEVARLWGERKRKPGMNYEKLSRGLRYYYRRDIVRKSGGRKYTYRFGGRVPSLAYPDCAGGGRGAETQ
As to conditions: protein: recombinant; tags: N-terminal GST; dsDNA, one strand shown. In a few lines:
as §1

Assay [8] has as its target T5, ELF3 (Homo sapiens, UniProt P78545 1-371).
T5 sequence: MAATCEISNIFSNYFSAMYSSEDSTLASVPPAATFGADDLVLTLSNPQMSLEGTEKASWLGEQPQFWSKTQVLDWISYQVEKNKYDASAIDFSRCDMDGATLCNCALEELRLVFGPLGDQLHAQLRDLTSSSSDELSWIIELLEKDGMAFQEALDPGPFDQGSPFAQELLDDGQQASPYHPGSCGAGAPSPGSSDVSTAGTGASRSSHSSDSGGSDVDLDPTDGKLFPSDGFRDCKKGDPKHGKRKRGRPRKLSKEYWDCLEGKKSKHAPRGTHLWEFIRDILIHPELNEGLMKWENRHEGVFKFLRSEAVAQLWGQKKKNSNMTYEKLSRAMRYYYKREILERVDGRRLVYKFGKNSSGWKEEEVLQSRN
To be noted: protein: recombinant; tags: N-terminal GST; dsDNA, one strand shown. The procedure, abridged: as §1

In assay [9] the target is CRX (Homo sapiens, UniProt O43186 1-299). As to conditions: protein: recombinant; tags: N-terminal GST; dsDNA, one strand shown. The procedure, abridged: as §1
Sequence of CRX (O43186 whole entry): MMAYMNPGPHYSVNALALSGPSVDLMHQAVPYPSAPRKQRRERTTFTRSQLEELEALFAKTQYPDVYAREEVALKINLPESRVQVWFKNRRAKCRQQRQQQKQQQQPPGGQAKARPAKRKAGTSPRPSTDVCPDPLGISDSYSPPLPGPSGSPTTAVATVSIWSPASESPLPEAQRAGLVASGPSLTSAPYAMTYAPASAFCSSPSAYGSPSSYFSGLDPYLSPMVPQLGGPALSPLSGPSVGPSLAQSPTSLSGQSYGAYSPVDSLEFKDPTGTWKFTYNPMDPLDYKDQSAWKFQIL
Assay [10] addresses ETV1 (Homo sapiens, UniProt P50549 1-477). As to conditions: protein: recombinant; tags: N-terminal GST; dsDNA, one strand shown. The procedure, abridged: as §1

Sequence of ELF4 (Q99607 whole entry): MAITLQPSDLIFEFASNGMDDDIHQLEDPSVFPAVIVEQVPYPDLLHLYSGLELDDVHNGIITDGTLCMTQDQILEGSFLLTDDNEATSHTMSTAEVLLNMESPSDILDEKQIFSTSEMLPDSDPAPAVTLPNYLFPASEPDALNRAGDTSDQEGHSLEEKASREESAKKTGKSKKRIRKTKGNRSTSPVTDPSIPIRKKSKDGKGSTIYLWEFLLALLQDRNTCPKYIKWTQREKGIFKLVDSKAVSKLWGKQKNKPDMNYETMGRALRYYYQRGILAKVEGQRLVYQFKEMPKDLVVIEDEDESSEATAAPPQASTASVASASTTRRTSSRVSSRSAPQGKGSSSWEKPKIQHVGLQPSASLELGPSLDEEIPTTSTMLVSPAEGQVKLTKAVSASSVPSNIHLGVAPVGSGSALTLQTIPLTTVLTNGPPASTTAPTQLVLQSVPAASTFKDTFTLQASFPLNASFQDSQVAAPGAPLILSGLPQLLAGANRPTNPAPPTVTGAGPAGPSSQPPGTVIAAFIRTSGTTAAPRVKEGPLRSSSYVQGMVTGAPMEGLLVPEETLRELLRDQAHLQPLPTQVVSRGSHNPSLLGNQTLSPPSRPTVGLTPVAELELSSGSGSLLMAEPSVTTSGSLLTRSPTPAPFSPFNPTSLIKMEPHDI
Sequence of ETV1 (P50549 whole entry): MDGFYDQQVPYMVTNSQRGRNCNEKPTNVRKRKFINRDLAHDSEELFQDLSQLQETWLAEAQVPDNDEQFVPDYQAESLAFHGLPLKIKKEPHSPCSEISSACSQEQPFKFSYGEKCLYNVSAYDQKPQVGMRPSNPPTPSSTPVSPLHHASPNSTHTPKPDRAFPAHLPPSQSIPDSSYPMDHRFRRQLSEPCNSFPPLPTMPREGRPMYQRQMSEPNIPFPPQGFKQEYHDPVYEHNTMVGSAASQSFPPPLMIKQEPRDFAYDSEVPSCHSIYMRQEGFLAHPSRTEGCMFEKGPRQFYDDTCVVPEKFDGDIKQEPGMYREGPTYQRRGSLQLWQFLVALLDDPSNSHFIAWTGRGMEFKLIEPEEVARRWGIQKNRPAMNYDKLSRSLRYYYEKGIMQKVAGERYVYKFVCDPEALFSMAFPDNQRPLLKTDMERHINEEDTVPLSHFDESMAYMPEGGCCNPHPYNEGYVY
Sequence of HSF1 (Q00613 whole entry): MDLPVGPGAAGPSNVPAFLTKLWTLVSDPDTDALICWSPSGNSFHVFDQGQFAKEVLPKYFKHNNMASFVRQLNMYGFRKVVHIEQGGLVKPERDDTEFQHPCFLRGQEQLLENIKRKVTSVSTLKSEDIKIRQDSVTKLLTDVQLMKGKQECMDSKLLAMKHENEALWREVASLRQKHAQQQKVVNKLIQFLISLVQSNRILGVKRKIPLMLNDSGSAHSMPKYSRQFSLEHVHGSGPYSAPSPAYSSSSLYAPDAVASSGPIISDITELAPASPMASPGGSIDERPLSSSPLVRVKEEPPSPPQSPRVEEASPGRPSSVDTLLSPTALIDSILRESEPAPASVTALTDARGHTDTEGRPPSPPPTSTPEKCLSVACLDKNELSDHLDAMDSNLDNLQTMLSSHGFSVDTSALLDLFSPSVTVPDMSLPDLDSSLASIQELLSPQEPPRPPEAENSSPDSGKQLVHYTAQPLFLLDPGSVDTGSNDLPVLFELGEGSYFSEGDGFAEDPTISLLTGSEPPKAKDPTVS
Sequence of ETV5 (P41161 whole entry): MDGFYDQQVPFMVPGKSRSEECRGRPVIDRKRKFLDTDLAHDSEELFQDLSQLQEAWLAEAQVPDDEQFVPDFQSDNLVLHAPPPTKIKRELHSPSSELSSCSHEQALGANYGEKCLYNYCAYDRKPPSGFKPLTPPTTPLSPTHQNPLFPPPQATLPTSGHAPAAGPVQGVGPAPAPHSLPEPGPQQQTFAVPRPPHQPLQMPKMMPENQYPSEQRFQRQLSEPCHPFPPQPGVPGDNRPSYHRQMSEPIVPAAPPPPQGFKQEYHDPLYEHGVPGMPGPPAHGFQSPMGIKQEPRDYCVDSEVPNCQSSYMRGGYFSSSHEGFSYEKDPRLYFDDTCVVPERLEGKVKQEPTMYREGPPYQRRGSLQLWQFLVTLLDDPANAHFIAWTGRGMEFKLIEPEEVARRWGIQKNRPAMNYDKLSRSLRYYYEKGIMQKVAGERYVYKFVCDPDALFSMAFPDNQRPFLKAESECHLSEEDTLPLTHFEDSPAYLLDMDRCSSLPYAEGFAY

As for TTCGAT, the binding signal was 1.27 fold enrichment (6-mer frequency, TF over GST control) in [1]; 1.36 fold enrichment (6-mer frequency, TF over GST control) in assay [2]; 1.79 fold enrichment (6-mer frequency, TF over GST control) in [3]; 1.3 fold enrichment (6-mer frequency, TF over GST control) in [4]; 1.27 fold enrichment (6-mer frequency, TF over GST control) in [5]; 1.16 fold enrichment (6-mer frequency, TF over GST control) in assay [6]. Moreover, the binding signal was 1.23 fold enrichment (6-mer frequency, TF over GST control) in [7]; 1.42 fold enrichment (6-mer frequency, TF over GST control) in [8]; 1.56 fold enrichment (6-mer frequency, TF over GST control) in [9]; 1.34 fold enrichment (6-mer frequency, TF over GST control) in assay [10].

Turning to CCCCTT, the binding signal was 1.57 fold enrichment (6-mer frequency, TF over GST control) in assay [1]; 1.62 fold enrichment (6-mer frequency, TF over GST control) in assay [2]; 1.37 fold enrichment (6-mer frequency, TF over GST control) in assay [3]; 1.56 fold enrichment (6-mer frequency, TF over GST control) in assay [4]; 1.63 fold enrichment (6-mer frequency, TF over GST control) in [5]; 1.53 fold enrichment (6-mer frequency, TF over GST control) in assay [6]. Further, the binding signal in assay [7] was 1.35 fold enrichment (6-mer frequency, TF over GST control); in [8], 1.6 fold enrichment (6-mer frequency, TF over GST control); in [9], 1.41 fold enrichment (6-mer frequency, TF over GST control); in assay [10], 1.63 fold enrichment (6-mer frequency, TF over GST control).

As for ATATGG, the binding signal in [1] was 1.25 fold enrichment (6-mer frequency, TF over GST control); in [2], 1.3 fold enrichment (6-mer frequency, TF over GST control); in assay [3] it was 1.17 fold enrichment (6-mer frequency, TF over GST control); in [4], 1.41 fold enrichment (6-mer frequency, TF over GST control); in assay [5], 1.35 fold enrichment (6-mer frequency, TF over GST control); in [6], 1.36 fold enrichment (6-mer frequency, TF over GST control). The binding signal was 1.13 fold enrichment (6-mer frequency, TF over GST control) in [7]; 1.36 fold enrichment (6-mer frequency, TF over GST control) in assay [8]; 1.19 fold enrichment (6-mer frequency, TF over GST control) in [9]; 1.17 fold enrichment (6-mer frequency, TF over GST control) in [10].

As to AAATGG, the binding signal is 1.42 fold enrichment (6-mer frequency, TF over GST control) in [1]; 1.56 fold enrichment (6-mer frequency, TF over GST control) in assay [2]; 1.27 fold enrichment (6-mer frequency, TF over GST control) in assay [3]; 1.51 fold enrichment (6-mer frequency, TF over GST control) in [4]; 1.49 fold enrichment (6-mer frequency, TF over GST control) in assay [5]; 1.5 fold enrichment (6-mer frequency, TF over GST control) in assay [6]. The binding signal in [7] is 1.47 fold enrichment (6-mer frequency, TF over GST control); in assay [8] it was 1.48 fold enrichment (6-mer frequency, TF over GST control); in [9] it was 1.22 fold enrichment (6-mer frequency, TF over GST control); in assay [10] it was 1.5 fold enrichment (6-mer frequency, TF over GST control).

For AAGTTT, the binding signal was 1.35 fold enrichment (6-mer frequency, TF over GST control) in assay [1]; 1.37 fold enrichment (6-mer frequency, TF over GST control) in assay [2]; 1.5 fold enrichment (6-mer frequency, TF over GST control) in [3]; 1.29 fold enrichment (6-mer frequency, TF over GST control) in [4]; 1.39 fold enrichment (6-mer frequency, TF over GST control) in [5]; 1.27 fold enrichment (6-mer frequency, TF over GST control) in assay [6]. For the same sequence, the binding signal in assay [7] is 1.44 fold enrichment (6-mer frequency, TF over GST control); in assay [8], 1.35 fold enrichment (6-mer frequency, TF over GST control); in [9] it was 1.38 fold enrichment (6-mer frequency, TF over GST control); in [10], 1.51 fold enrichment (6-mer frequency, TF over GST control).

Regarding TATACC, the binding signal in assay [1] was 1.23 fold enrichment (6-mer frequency, TF over GST control); in assay [2] it was 1.09 fold enrichment (6-mer frequency, TF over GST control); in assay [3], 1.1 fold enrichment (6-mer frequency, TF over GST control); in assay [4], 1.14 fold enrichment (6-mer frequency, TF over GST control); in assay [5], 1.21 fold enrichment (6-mer frequency, TF over GST control); in assay [6], 1.22 fold enrichment (6-mer frequency, TF over GST control). The binding signal in assay [7] is 1.15 fold enrichment (6-mer frequency, TF over GST control); in [8] it was 1.12 fold enrichment (6-mer frequency, TF over GST control); in assay [9], 1.26 fold enrichment (6-mer frequency, TF over GST control); in assay [10], 1.31 fold enrichment (6-mer frequency, TF over GST control).

In the case of TCTCAA, the binding signal was 1.25 fold enrichment (6-mer frequency, TF over GST control) in assay [1]; 1.3 fold enrichment (6-mer frequency, TF over GST control) in assay [2]; 1.33 fold enrichment (6-mer frequency, TF over GST control) in assay [3]; 1.24 fold enrichment (6-mer frequency, TF over GST control) in [4]; 1.35 fold enrichment (6-mer frequency, TF over GST control) in assay [5]; 1.25 fold enrichment (6-mer frequency, TF over GST control) in [6]. The binding signal in [7] was 1.34 fold enrichment (6-mer frequency, TF over GST control); in assay [8], 1.45 fold enrichment (6-mer frequency, TF over GST control); in assay [9] it was 1.39 fold enrichment (6-mer frequency, TF over GST control); in assay [10], 1.3 fold enrichment (6-mer frequency, TF over GST control).
